Reference: PubChem BioAssay (Tox21)
Several values for one entry are separate records, joined by “and”; a condition that tells them apart may be missing. Identical values can stand only once. Results filed as inconclusive are left out. A call without a number means that no potency is given here. The source holds several records for some structures; these can differ, active in one and inactive in another. Activity calls are given as the source filed them. Unless noted, calls follow the shape of the full dose curve.

Key:
[1] = qHTS assay to identify small molecule agonists of the vitamin D receptor (VDR) signaling pathway - cell viability counter screen (AID 743224; active = well fitted curve in the direction sought with a large enough effect in the repeat runs; an effect the other way counts as inactive or inconclusive; also: nearly all actives have a fitted effect of over 50% in size; also: potency is read from the fitted curve at half-maximal effect)
Procedure, shortened: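 VDR-bla cell line, quantitative HTS format; 16 h compound incubation (37C, 5% CO2); ATP-based CellTiter-Glo luminescence measured in the reporter assay wells.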

[2] = qHTS assay to identify small molecule antagonists of the vitamin D receptor (VDR) signaling pathway - cell viability counter screen (AID 743225; active = well fitted curve in the direction sought with a large enough effect in the repeat runs; an effect the other way counts as inactive or inconclusive; also: nearly all actives have a fitted effect of over 50% in size)
Procedure, shortened: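 Parallel cytotoxicity test: VDR-UAS-bla HEK 293T, 3 nM (final) 1-alpha,25-dihydroxyvitamin D3 with test compound, 16 h, 37C. Endpoint is CellTiter-Glo luminescence in the same wells.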

[3] = qHTS assay to identify small molecule agonists of the NFkB signaling pathway (AID 1159509; active = well fitted curve in the direction sought with a large enough effect in the signal ratio in the repeat runs, not every such curve was filed as active; the % refers to the signal ratio; also: series mostly up to about 61 µM)
Procedure, shortened: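 After overnight attachment, reporter cells received test compounds, DMSO or positive controls and were incubated 5 hr at 37 C. FRET substrate was then added for 1.5 hr at room temperature before dual-emission fluorescence reading.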

[4] = qHTS assay to identify small molecule agonists of the NFkB signaling pathway - cell viability counter screen (AID 1159515); also: series mostly up to about 61 µM; nearly all actives have a fitted effect of over 55% in size
Procedure, shortened: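 Viability in NFkB-bla ME-180 cells was measured by CellTiter-Glo luminescence, 30 min room temperature, in wells already treated 5 hr with compounds and read for reporter FRET.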

[5] = qHTS assay to identify small molecule agonists of the endoplasmic reticulum stress response signaling pathway (AID 1159516; active = well fitted activation curve with a large enough effect in the signal ratio in the repeat runs, not every such curve was filed as active; the % refers to the signal ratio)
Procedure, shortened: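 ER stress element reporter (bla) in HeLa. 1,500 cells/well, overnight attachment; 5 hr compound; 2 hr RT substrate; dual-emission fluorescence.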

[6] = qHTS assay to identify small molecule agonists of the endoplasmic reticulum stress response signaling pathway - cell viability counter screen (AID 1159517); also: nearly all actives have a fitted effect of over 50% in size; also: potency is read from the fitted curve at half-maximal effect
Procedure, shortened: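 Luminescence readout: CellTiter-Glo, 30 min RT, same wells as the ESRE-bla reporter read. HeLa ESRE-bla, 1,500 cells/well, o/n 37 C; cpd 5 hr 37 C/5% CO2.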

[7] = qHTS assay to identify small molecule antagonists of the retinoid-related orphan receptor gamma (ROR-gamma) signaling pathway - cell viability counter screen (AID 1159520; active = well fitted curve in the direction sought with a large enough effect in the repeat runs; an effect the other way counts as inactive or inconclusive; also: nearly all actives have a fitted effect of over 50% in size)
Procedure, shortened: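 Tet-on ROR gamma CHO cells (1,000/well) were plated 4 hr, given compounds in DMSO for 2 hr at 37 C, then induced with 1 uM final doxycycline for 16 hr. Viability was read as ATP by CellTiter-Glo luminescence after 30 min.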

[8] = target: Nuclear receptor ROR-gamma (Homo sapiens) (UniProt P51449); experiment: qHTS assay to identify small molecule antagonists of the retinoid-related orphan receptor gamma (ROR-gamma) signaling pathway (AID 1159521; active = well fitted curve in the direction sought with a large enough effect in the repeat runs; an effect the other way counts as inactive or inconclusive; also: nearly all actives have a fitted effect of over 50% in size; also: potency is read from the fitted curve at half-maximal effect)
Procedure, shortened: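 Decreased RORE-driven luciferase luminescence indicates antagonism. Tet-on RORγ CHO cells received compound, then 1 uM final doxycycline 2 h later; signal read after 16 h incubation.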

[9] = qHTS assay to identify small molecule agonists of the AP-1 signaling pathway - cell viability counter screen (AID 1159525); also: nearly all actives have a fitted effect of over 55% in size
Procedure, shortened: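 ME-180 AP-1-bla, 2500 cells/well, Opti-MEM + 0.5% dialyzed FBS; overnight 37 °C; cpd 15-pt titration, 5 h 37 °C; CellTiter-Glo 30 min RT; luminescence read; normalised to TOAB and DMSO controls.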

[10] = qHTS assay to identify small molecule agonists of the AP-1 signaling pathway (AID 1159526); also: potency is read from the fitted curve at half-maximal effect

SMILES | Potency [1] | outcome [2] | outcome [3] | outcome [4] | outcome [5] | Potency [6] | outcome [7] | Potency [8] | outcome [9] | Potency [10]
Oc1cccc(O)c1 | inactive | inactive | inactive | inactive | inactive | inactive | inactive | inactive | inactive | inactive
O=c1cc[nH]c(=O)[nH]1 | inactive | inactive | inactive | inactive | inactive | inactive | inactive | inactive | inactive | inactive
CN(C)C=O | inactive | inactive | inactive | inactive | inactive | inactive | inactive | inactive | inactive | inactive
CCCCC/C(C=O)=C\c1ccccc1 | inactive | inactive | inactive | inactive | inactive | inactive | inactive | inactive | inactive | inactive
C[C@]12C[C@H](O)[C@H]3[C@@H](CCC4=CC(=O)CC[C@@]43C)[C@@H]1CC[C@@H]2C(=O)CO | inactive | inactive | inactive | inactive | inactive | inactive | inactive | 48.6 µM (active) and inactive | inactive | inactive
COc1ccccc1O | inactive | inactive | inactive | inactive | inactive | inactive | inactive | inactive | inactive | inactive
O=C(O)Cc1cccc2ccccc12 | inactive | inactive | inactive | inactive | inactive | inactive | inactive | inactive | inactive | inactive
CC(C)Cc1ccc(C(C)C(=O)O)cc1 (stereo not given) |  |  | inactive | inactive | inactive | inactive | inactive | inactive | inactive | inactive
CCCCCCCCOc1ccc(C(=O)c2ccccc2)c(O)c1 | inactive and 49 µM (active) | inactive | inactive | inactive | inactive | inactive | inactive | inactive | inactive | inactive
Cn1cnc2c1c(=O)[nH]c(=O)n2C | inactive | inactive | inactive | inactive | inactive | inactive | inactive | inactive | inactive | inactive
CCCCOCCOCCOC(C)=O | inactive | inactive | inactive | inactive | inactive | inactive | inactive | inactive | inactive | inactive
CN(C)Cc1cc(CN(C)C)c(O)c(CN(C)C)c1 | inactive | inactive | inactive | inactive | inactive | inactive | inactive | inactive | inactive | inactive
O=C(O)CCCCC1CCSS1 (stereo not given) | inactive | inactive | inactive | inactive | inactive | inactive | inactive | inactive | inactive | 27.5 µM (active) and inactive
OCCCc1ccccc1 | inactive | inactive | inactive | inactive | inactive | inactive | inactive | inactive | inactive | inactive
C=C(C)C(N)=O | inactive | inactive | inactive | inactive | inactive | inactive | inactive | inactive | inactive | inactive
C=CCOC(=O)CC(C)C | inactive | inactive | inactive | inactive | inactive | inactive | inactive | inactive | inactive | inactive
N[C@@H](Cc1c[nH]c2ccccc12)C(=O)O | inactive | inactive | inactive | inactive | inactive | inactive | inactive | inactive | inactive | inactive
COc1cc(C=O)ccc1O | inactive | inactive | inactive | inactive | inactive | inactive | inactive | inactive | inactive | inactive
CC1=C(/C=C/C(C)=C/C=C/C(C)=C/C(=O)O)C(C)(C)CCC1 | inactive | inactive | inactive | inactive | inactive | 43.7 µM (active) | inactive | inactive | inactive | inactive
NC(=O)c1ccc([N+](=O)[O-])cc1Cl | inactive | inactive | inactive | inactive | inactive | inactive | inactive | inactive | inactive | inactive
Cc1cccc(Nc2cc(Cl)nc(SCC(=O)O)n2)c1C | inactive | inactive | inactive | inactive | inactive | inactive | inactive | inactive | inactive | inactive
CN/C(=C\[N+](=O)[O-])NCCSCc1ccc(CN(C)C)o1 | inactive | inactive | inactive | inactive | inactive | inactive | inactive | inactive | inactive | inactive

SMILES | Potency [1] | outcome [2] | outcome [3] | outcome [4] | outcome [5] | Potency [6] | outcome [7] | Potency [8] | outcome [9] | Potency [10]
O=C(O)CN(CC(=O)O)CC(=O)O | inactive | inactive | inactive | inactive | inactive | inactive | inactive | inactive | inactive | inactive
CCCCNC(=O)NS(=O)(=O)c1ccc(N)cc1 | inactive | inactive | inactive | inactive | inactive | inactive | inactive | inactive | inactive | inactive
O=C(OCc1ccccc1)c1ccccc1 | inactive | inactive | inactive | inactive | inactive | inactive | inactive | inactive | inactive | inactive
CCn1cc(C(=O)O)c(=O)c2ccc(C)nc21 | inactive | inactive | inactive | inactive | inactive | inactive | inactive | inactive | inactive | inactive
CCCCCCCC(=O)OCC(O)CO (stereo not given) | inactive | inactive | inactive | inactive | inactive | inactive | inactive | inactive | inactive | inactive
CC(O)COc1ccccc1 (stereo not given) | inactive | inactive | inactive | inactive | inactive | inactive | inactive | inactive | inactive | inactive
NC(=O)N/N=C/c1ccc([N+](=O)[O-])o1 | inactive | inactive | inactive | inactive | inactive | inactive and 49 µM (active) | inactive | inactive | inactive | inactive
Cc1c(N(C)CS(=O)(=O)O)c(=O)n(-c2ccccc2)n1C | inactive | inactive | inactive | inactive | inactive | inactive | inactive | inactive | inactive | inactive
c1ccc2[nH]c(-c3cscn3)nc2c1 | inactive | inactive | inactive | inactive | inactive | inactive | inactive | inactive | inactive | inactive
Cc1ccc(O)c(-n2nc3ccccc3n2)c1 | inactive | inactive |  | inactive | inactive | inactive | inactive | inactive | inactive | inactive
OC[C@@H](O)[C@@H](O)[C@H](O)[C@H](O)CO | inactive | inactive |  | inactive | inactive | inactive | inactive | inactive | inactive | inactive
NC(=O)NO | inactive | inactive |  | inactive | inactive | inactive | inactive | inactive | inactive | inactive
CC(=O)CCC(C)C | inactive | inactive | inactive | inactive | inactive | inactive | inactive | inactive | inactive | inactive
O=C1CCCCCN1 | inactive | inactive |  | inactive | inactive | inactive | inactive | inactive | inactive | inactive
CCN(CC)CCOC(=O)c1ccc(N)cc1 | inactive | inactive |  | inactive | inactive | inactive | inactive | inactive | inactive | inactive
Cc1cccc2ccccc12 | inactive | inactive |  | inactive | inactive | inactive | inactive | inactive | inactive | inactive
CC(C)(C)CC(C)(C)c1ccc(O)c(-n2nc3ccccc3n2)c1 | inactive | inactive | inactive | inactive | inactive | inactive | inactive | 49.2 µM (active) and inactive | inactive | inactive
CC(=O)Oc1ccccc1C(=O)O | inactive | inactive | inactive | inactive | inactive | inactive | inactive | inactive | inactive | inactive
NCCNc1cccc2ccccc12 | inactive | inactive | inactive | inactive | inactive | inactive | inactive |  | inactive | inactive
COC(=O)c1ccc(O)cc1 | inactive | inactive | inactive | inactive | inactive | inactive | inactive |  | inactive | inactive
COCC(C)N (stereo not given) | inactive | inactive | inactive | inactive | inactive | inactive | inactive | inactive | inactive | inactive
